Parameters in all cases: scale not given: direction of the effect not stated beside the values
The target of assay [1] is Protein translocase subunit SecA (Escherichia coli (strain K12)) (UniProt P10408). Kind of assay: Assay to Identify E. coli SecA ATPase Inhibitors. In kind it is functional. The conditions noted are these: 30 µM.
Assay [2] has as its target T1, Ubiquitin-activating enzyme e1, putative (Leishmania donovani (strain BPK282A1)) (UniProt E9BSI1).
T1 sequence (whole entry): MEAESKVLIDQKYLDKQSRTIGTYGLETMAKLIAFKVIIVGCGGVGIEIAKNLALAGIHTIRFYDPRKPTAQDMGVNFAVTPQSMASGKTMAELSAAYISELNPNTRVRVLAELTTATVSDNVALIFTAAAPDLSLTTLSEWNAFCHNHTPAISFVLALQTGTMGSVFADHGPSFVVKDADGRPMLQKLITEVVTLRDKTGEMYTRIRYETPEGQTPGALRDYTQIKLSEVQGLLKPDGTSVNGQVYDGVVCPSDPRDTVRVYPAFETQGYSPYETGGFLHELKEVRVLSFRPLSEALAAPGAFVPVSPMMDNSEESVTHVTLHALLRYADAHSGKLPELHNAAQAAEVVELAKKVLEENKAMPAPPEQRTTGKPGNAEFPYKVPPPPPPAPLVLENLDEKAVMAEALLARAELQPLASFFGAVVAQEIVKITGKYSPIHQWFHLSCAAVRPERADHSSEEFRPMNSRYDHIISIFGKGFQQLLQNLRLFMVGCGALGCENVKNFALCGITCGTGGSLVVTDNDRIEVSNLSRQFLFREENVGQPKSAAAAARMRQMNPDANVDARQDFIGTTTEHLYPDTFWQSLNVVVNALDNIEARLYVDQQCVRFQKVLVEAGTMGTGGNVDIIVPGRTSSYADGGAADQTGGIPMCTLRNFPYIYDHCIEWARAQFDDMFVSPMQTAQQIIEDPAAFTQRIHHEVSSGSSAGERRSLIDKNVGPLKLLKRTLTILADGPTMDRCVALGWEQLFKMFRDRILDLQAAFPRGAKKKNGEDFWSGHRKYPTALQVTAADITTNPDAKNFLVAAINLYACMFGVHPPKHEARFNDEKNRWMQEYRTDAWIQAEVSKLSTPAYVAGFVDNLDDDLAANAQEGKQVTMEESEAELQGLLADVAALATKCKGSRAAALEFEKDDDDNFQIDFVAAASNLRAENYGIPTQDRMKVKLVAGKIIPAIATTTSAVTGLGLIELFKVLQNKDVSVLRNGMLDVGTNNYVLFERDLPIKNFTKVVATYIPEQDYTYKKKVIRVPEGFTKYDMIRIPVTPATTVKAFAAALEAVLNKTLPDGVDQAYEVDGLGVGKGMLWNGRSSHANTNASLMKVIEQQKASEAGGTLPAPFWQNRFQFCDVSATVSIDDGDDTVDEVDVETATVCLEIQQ
Kind of assay: Leishmania donovani Ubiquitin Activating Enzyme (LdE1). The conditions noted are these: 30 µM. In kind it is functional.

The target of assay [3] is Sialic acid-binding Ig-like lectin 9 (Homo sapiens) (UniProt Q9Y336). Kind of assay: Hs-Siglec9 ALPHAscreen SOP 20170721. The conditions noted are these: 10 µM.
Chain of Sialic acid-binding Ig-like lectin 9 (Homo sapiens) (Q9Y336 whole entry): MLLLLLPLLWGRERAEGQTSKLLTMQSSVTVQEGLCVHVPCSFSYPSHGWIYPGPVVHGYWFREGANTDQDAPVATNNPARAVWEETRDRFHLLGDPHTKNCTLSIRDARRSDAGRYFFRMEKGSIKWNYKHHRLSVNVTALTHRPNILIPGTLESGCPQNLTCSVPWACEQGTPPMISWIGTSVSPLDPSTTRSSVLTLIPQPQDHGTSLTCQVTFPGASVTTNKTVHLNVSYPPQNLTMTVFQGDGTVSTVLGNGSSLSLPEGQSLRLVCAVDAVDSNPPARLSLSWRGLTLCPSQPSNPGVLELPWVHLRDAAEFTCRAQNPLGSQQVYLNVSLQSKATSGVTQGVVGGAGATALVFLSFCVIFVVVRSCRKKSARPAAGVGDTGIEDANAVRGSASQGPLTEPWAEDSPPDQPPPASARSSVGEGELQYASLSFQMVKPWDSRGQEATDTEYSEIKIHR
The subject of assay [4] is Trypanosoma cruzi. Kind of assay: Trypanosoma cruzi phosphomannomutase and mannose-1-phosphate guanylyltransferase assay. The class given is functional. The conditions noted are these: 10 µM.
Assay [5] concerns the target T2, Arginase-2, mitochondrial (Homo sapiens) (UniProt P78540).
T2 sequence (whole entry): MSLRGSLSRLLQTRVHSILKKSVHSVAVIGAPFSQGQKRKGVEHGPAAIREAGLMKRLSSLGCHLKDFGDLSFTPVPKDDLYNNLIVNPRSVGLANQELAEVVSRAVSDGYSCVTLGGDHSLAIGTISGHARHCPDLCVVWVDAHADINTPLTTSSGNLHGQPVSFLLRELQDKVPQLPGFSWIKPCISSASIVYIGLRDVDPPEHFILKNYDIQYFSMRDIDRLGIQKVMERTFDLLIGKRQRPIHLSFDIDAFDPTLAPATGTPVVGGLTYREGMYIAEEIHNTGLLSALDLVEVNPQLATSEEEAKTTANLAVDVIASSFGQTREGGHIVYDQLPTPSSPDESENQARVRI
Kind of assay: in vitro enzyme assay to detect the production of urea directly proportional to the activity of Arginase II. Note: in the data most compounds retested in dose-response had high values. The class given is functional. The conditions noted are these: 33.3 µM.

The target of assay [6] is T3, Proteasome subunit beta (Trypanosoma cruzi) (UniProt O96673).
T3 sequence (whole entry): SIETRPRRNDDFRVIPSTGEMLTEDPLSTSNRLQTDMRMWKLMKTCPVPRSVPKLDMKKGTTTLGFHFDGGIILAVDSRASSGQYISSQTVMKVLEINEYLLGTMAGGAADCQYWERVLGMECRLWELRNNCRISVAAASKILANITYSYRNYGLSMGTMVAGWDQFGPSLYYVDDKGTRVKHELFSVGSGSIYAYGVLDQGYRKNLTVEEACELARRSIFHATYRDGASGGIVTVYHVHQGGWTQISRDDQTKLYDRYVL
Kind of assay: Trypanosoma cruzi proteasome chymotrypsin-like activity (TcProtChymo) assay. Note: in the data most compounds retested in dose-response had high values. The class given is functional. The conditions noted are these: 9.37 µM.

The species entered for assay [7] is Homo sapiens. Kind of assay: To identify inhibition of the IFN signalling (Jak-Stat) pathway via expression of an eGFP reporter gene under the control of an IFN-stimulated response element (ISRE) containing MxA promoter. In kind it is functional. The conditions noted are these: 30 µM.
Assay [8] deals with T4, Tyrosyl-tRNA synthetase, putative (Trypanosoma cruzi (strain CL Brener)) (UniProt Q4DSP6).
T4 sequence (whole entry): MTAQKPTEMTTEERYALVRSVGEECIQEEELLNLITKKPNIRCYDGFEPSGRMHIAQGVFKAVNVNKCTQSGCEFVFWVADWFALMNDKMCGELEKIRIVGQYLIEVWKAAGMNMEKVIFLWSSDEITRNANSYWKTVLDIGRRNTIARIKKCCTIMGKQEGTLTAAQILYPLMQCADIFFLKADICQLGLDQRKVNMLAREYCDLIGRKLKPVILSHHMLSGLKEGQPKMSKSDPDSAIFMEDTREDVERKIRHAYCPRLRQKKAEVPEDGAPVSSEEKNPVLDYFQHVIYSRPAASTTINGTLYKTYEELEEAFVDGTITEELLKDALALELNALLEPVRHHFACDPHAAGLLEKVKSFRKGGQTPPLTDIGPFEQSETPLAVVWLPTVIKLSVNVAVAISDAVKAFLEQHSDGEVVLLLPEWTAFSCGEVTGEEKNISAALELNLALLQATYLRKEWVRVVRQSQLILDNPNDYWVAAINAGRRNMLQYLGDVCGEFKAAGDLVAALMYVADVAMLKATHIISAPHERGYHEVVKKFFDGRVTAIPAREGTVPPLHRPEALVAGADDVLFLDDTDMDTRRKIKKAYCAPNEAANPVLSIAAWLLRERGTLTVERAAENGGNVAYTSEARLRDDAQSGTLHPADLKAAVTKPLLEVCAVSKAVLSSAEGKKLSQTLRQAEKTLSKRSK
Kind of assay: Trypanosoma cruzi tyrosyl tRNA synthetase (TcYRS) _High Tyrosine SOP. Note: in the data most compounds retested in dose-response had high values. The conditions noted are these: 30 µM. In kind it is functional.

Assay [9] has as its target T4, Tyrosyl-tRNA synthetase, putative (Trypanosoma cruzi (strain CL Brener)). Kind of assay: Trypanosoma cruzi tyrosyl tRNA synthetase (TcYRS) SOP. The class given is functional. The conditions noted are these: 30 µM.
In assay [10] the target is Chromo domain-containing protein 1 (Saccharomyces cerevisiae (strain ATCC 204508 / S288c) (Baker's yeast)) (UniProt P32657). Kind of assay: ScCHD-1 Enzyme Inhibition Assay. Note: in the data most compounds retested in dose-response had high values. The class given is functional. The conditions noted are these: 30 µM.
Chain of Chromo domain-containing protein 1 (Saccharomyces cerevisiae (strain ATCC 204508 / S288c) (Baker's yeast)) (P32657 whole entry, the tested form may be a part): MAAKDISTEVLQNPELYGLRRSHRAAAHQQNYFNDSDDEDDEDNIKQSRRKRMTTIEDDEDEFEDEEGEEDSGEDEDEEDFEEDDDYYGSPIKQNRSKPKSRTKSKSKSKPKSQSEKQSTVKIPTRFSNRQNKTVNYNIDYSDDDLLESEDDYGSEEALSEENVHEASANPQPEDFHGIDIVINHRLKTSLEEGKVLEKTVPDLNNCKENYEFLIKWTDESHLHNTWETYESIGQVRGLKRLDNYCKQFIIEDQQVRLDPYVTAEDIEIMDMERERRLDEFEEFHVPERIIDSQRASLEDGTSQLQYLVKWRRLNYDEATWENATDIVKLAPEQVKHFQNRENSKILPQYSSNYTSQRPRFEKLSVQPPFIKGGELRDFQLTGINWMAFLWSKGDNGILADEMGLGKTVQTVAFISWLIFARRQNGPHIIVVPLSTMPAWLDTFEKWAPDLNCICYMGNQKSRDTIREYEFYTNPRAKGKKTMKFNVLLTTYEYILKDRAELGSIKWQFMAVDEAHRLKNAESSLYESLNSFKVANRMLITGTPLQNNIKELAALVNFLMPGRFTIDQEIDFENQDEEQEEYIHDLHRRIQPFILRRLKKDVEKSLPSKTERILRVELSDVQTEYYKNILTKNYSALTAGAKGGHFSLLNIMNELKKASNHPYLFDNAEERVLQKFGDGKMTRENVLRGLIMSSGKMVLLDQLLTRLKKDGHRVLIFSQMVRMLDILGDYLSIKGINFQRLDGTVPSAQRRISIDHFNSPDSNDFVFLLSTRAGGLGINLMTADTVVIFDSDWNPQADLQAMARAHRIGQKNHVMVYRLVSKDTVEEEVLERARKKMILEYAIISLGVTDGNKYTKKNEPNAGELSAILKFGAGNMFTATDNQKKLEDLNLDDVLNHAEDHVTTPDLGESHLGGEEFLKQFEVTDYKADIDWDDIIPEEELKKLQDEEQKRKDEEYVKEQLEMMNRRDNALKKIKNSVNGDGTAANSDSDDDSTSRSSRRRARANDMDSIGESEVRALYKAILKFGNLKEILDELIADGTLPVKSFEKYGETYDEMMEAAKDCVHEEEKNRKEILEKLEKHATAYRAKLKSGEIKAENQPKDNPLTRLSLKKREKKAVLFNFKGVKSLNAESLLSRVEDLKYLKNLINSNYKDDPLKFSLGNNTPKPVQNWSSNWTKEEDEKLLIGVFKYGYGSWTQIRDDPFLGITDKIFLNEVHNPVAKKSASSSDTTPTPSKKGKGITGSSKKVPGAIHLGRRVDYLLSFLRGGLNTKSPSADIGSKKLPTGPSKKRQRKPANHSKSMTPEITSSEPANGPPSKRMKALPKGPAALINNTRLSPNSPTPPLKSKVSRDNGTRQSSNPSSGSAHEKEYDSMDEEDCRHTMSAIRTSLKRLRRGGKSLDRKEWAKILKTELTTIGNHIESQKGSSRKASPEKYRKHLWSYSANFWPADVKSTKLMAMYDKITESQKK

For some assays here: Measured potencies and affinities stand elsewhere.

Chain of Protein translocase subunit SecA (Escherichia coli (strain K12)) (P10408 whole entry): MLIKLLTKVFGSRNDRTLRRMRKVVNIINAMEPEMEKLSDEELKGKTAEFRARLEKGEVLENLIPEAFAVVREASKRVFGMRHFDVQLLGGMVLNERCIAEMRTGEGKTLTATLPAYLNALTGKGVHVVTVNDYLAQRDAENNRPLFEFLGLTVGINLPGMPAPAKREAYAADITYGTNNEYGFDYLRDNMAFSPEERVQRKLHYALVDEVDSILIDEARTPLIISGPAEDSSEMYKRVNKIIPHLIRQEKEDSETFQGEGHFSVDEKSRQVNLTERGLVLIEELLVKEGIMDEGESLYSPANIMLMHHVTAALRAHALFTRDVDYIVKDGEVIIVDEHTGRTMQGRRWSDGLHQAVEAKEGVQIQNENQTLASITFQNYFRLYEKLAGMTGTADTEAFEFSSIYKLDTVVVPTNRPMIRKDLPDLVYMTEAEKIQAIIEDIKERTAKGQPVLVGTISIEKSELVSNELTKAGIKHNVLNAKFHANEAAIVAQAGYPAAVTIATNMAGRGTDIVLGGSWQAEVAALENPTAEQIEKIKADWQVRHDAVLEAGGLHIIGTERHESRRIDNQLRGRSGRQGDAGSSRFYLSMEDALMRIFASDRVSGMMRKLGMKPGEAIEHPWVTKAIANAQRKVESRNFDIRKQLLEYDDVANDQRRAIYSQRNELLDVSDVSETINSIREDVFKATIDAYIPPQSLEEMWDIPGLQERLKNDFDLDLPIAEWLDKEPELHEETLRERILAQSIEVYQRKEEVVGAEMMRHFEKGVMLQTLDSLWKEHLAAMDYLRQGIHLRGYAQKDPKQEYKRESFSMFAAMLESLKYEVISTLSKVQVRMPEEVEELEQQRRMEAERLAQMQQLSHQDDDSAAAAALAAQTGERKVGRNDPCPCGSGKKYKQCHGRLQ

Consider `O=C(NCCC1=CCCCC1)C1CCCN(c2ccc3nncn3n2)C1` (stereo not given), for which the Percent Effect in assay [1] is -2.76%; in assay [2], 8.11%; in assay [3], 3.56%; in assay [4] it was -0.291%; in [5], -9.44%; in [6], 13.5%. The Percent Effect was -5.74% in assay [7], 3.72% in [8], 12.2% in [9] and -1.71% in assay [10].
For the compound `O=C(NCCOc1ccc(Cl)cc1)N1CCS(=O)(=O)CC1`, the Percent Effect is -5.3% in assay [1]; 5.13% in assay [2]; -7.37% in assay [3]; 6.1% in [4]; -1.23% in assay [5]; 6.74% in [6]. Moreover, the Percent Effect in [7] is 3.33%; in assay [8], -0.478%; in assay [9], 10.8%; in [10], -6.32%.
For the compound `Nc1nccc(-c2c[nH]nc2C2CCCCC2)n1`, the Percent Effect is 1.44% in assay [1]; 10.7% in assay [2]; -1.99% in assay [3]; -6.83% in assay [4]; 3.1% in assay [5]; 17.9% in assay [6]. The Percent Effect was 99.6% in [7], 1.58% in assay [8], 0% in assay [9] and -6.8% in assay [10].
Regarding `Cn1cc(NC(=O)N2CCC(c3ccccc3)CC2)ccc1=O`, the Percent Effect is -1.84% in [1]; 51.3% in assay [2]; 4.28% in assay [3]; 8.92% in assay [4]; 9.43% in [5]; 2.3% in [6]. The Percent Effect was 23% in [7], 0.478% in assay [8], 6.02% in assay [9] and 1.81% in assay [10].
For `Cc1noc(C(C)C)c1C(=O)NCCN1CCCCCC1=O`, the Percent Effect in assay [1] is 0.794%; in assay [2], 20.8%; in assay [3] it was 3.57%; in assay [4], 1.68%; in [5], 1.02%; in [6] it was 14.9%. Besides, the Percent Effect in [7] was -6.97%; in assay [8] it was 6.86%; in assay [9] it was 16.5%; in assay [10] it was -7.87%.
As for `COC(=O)COc1cccc(NS(=O)(=O)c2cc(C(=O)O)cs2)c1`, the Percent Effect in assay [1] is -0.923%; in [2], 17.9%; in assay [3], -17.3%; in assay [4], 4.41%; in assay [5], -2.87%; in assay [6], 17.5%. Further, the Percent Effect in [7] was 22.9%; in assay [8] it was 1.44%; in [9] it was 20.5%; in assay [10], -7.25%.
Turning to `N#Cc1cccc(N2CC3(CCN(C(=O)c4cccnc4)C3)CC2=O)c1` (stereo not given), the Percent Effect is -6.73% in [1]; 9.09% in [2]; -3.3% in assay [3]; -4.58% in [4]; -3.64% in assay [5]; 12.6% in assay [6]. Besides, the Percent Effect was -1.73% in [7], 3.68% in assay [8], 15.4% in assay [9] and -3.29% in assay [10].
Regarding `Cc1cccc(N2CCN(C(=O)Nc3cnn(CC(N)=O)c3)CC2)c1`, the Percent Effect in [1] is 0.381%; in [2] it was 20.5%; in [3], -9.92%; in [4], 5.73%; in assay [5], 6.56%; in [6] it was 1.28%. Moreover, the Percent Effect in assay [7] was -6.7%; in assay [8] it was 4.31%; in assay [9] it was 25.3%; in assay [10] it was -4.54%.
For `Cc1cc(C)n(CC2CCCCN2C(=O)c2ccc3c(c2)OCO3)n1` (stereo not given), the Percent Effect in assay [1] was -0.864%; in assay [2] it was 5.33%; in assay [3] it was -0.84%; in assay [4], -6.22%; in assay [5], 1.33%; in [6] it was 7.38%. Moreover, the Percent Effect in [7] was 8.9%; in assay [8] it was 2.63%; in assay [9], 10.3%; in assay [10], -0.951%.
Take `Cc1cc(C(=O)NCC(C)N2CCc3ccccc32)no1` (stereo not given): the Percent Effect was 0.558% in [1]; 2.6% in assay [2]; 10.1% in [3]; 2.8% in assay [4]; -4.3% in [5]; 0.175% in [6]. The Percent Effect in assay [7] was 23.3%; in [8], 7.84%; in assay [9], 11.8%; in assay [10] it was -1.74%.
For `Cc1cc(C)n2cc(CN3CCCC3Cn3nc(C)nc3C)nc2n1` (stereo not given), the Percent Effect is -6.31% in assay [1]; -2.67% in assay [2]; 2.66% in assay [3]; 3.41% in assay [4]; 3.1% in [5]; 10.6% in [6]. Moreover, the Percent Effect in [7] is 1.56%; in [8] it was 16.3%; in assay [9], 15.4%; in assay [10], -6.76%.
